In PubChem BioAssay (NCI):
The panel holds about 83,000 compounds, 20% with a hit somewhere; the sample as a whole holds those more often.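 Values shown are percent growth following 48 h exposure of cells in 96-well plates to a single concentration of compound; below 10 was considered active.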 Calls of active or inactive are those of the source.

Test system: NCI-H226 lung
Assay: NCI-60 one-dose screen, 48 h (100 = growth as untreated, 0 = no growth, -100 = all killed)
Details: 10 µM unless noted

Which growth does the source give for `CCC1S/C(=N\N=C(/C)c2ccco2)N(c2ccccc2)C1=O` (stereo not drawn) here?
The growth was 122% (inactive).

`C#C[C@H](O)/C=C/CCCCCCC#C[C@H](O)CC[C@@H](O)C#CCCCCCC/C=C/[C@@H](O)C#C` was tested. Which growth did it give?
Its growth is 116% (inactive).

With `O=[N+]([O-])c1cccc2cc(S(=O)(=O)O)ccc12` as the compound, how does the growth read?
The growth was 103% (inactive).

`Nc1ccc(S(=O)(=O)Nc2cc(I)cc(I)c2)cc1` was tested. Which growth did it give?
The growth was 113% (inactive).

With `O=C(Nc1ccc(-n2cc(-c3ccncc3)c(-c3ccc(O)c(Cl)c3)n2)cc1)Nc1cc(C(F)(F)F)cc(C(F)(F)F)c1` as the compound, how does the growth read?
The growth was 87.8% (inactive).

How did the growth turn out when `O[C@@H]1CCO[C@H](c2ccc3ccccc3c2)C1` was run?
The growth was 96.8% (inactive).

Which growth does the source give for `COc1cc(Cn2cc3c(c2)-c2onc(CO)c2CC3)cc(OC)c1OC` here?
Its growth is 81.5% (inactive).

For `CN(C)CCS(=O)(=O)Nc1cc(-c2ccc3ncnc(Nc4ccc(F)c(Cl)c4)c3c2)cnc1Cl`, which growth is on record?
Its growth is 1.48% (active).

How did the growth turn out when `CCN(CC)c1ccc(C2CC(c3cc(OC)c(OC)c(OC)c3)=NN2)cc1` (stereo not drawn) was run?
Its growth is 67.9% (inactive).

How did the growth turn out when `CCn1cc(C(=O)O)c(=O)c2cc(F)c(N3CCN(CC(=O)Nc4ccc(C(C)=O)cc4)CC3)cc21` was run?
The growth was 86.3% (inactive).

Which growth does the source give for `CCOc1ccc(-n2c(-c3cc(OC)c(OC)c(OC)c3)nnc2-c2ccc(OC)cc2N)cc1` here?
Its growth is 80.1% (inactive).

For `COc1ccc(/C(=C/c2cc(OC)c(OC)c(OC)c2)[N+](=O)[O-])cc1`, which growth is on record?
Its growth is 3.77% (active).

With `O=C(Nc1cccc([N+](=O)[O-])c1)Nc1cccc([N+](=O)[O-])c1` as the compound, how does the growth read?
The growth was 53% (inactive).

How did the growth turn out when `COc1ccc(-c2nn(-c3ccc(NC(=O)Nc4cc(C(F)(F)F)cc(C(F)(F)F)c4)cc3)cc2-c2ccncc2)cc1Cl` was run?
The growth was 0.753% (active).

For `O=c1c2ccccc2sc2c(NCCCNCCO)nc3ccccc3c12`, which growth is on record?
Its growth is 44.4% (inactive).

How did the growth turn out when `O=C(NNC(=O)c1ccc([N+](=O)[O-])cc1)c1ccc([N+](=O)[O-])cc1` was run?
Its growth is 99.3% (inactive).

For `CCN(CC)C(=O)C1CCN(C(=O)c2ccccc2)CC1`, which growth is on record?
Its growth is 94.1% (inactive).

With `O=S(=O)(O)c1ccc(F)cc1` as the compound, how does the growth read?
The growth was 103% (inactive).

For `Cc1cc(SCc2ccc(Cl)cc2Cl)nc(SCc2ccc(Cl)cc2Cl)n1`, which growth is on record?
Its growth is 96% (inactive).

`CCOC(=O)c1noc2c1CCc1cn(Cc3cc(OC)cc(OC)c3)cc1-2` was tested. Which growth did it give?
Its growth is 101% (inactive).

How did the growth turn out when `CC(C)(C)C(=O)Nc1nc2c(s1)CCc1ccn(S(=O)(=O)c3ccccc3)c1-2` was run?
Its growth is 92.4% (inactive).

How did the growth turn out when `CCCCCCCCCCCCCCCCNc1ccccc1` was run?
The growth was 99.8% (inactive).

How did the growth turn out when `Cc1nc(N)nc(SCc2ccccc2)c1Br` was run?
The growth was 83.7% (inactive).

For `O=S(c1ccccc1)c1ccc2nnnn2n1` (stereo not drawn), which growth is on record?
Its growth is 103% (inactive).

`O=C1COc2ccccc2C(=O)N1CCCCN1CCCCC1` was tested. Which growth did it give?
The growth was 93% (inactive).

How did the growth turn out when `O=C(COc1ccc(Cl)cc1Cl)N1N=C(c2ccc(Cl)cc2Cl)CC1(O)c1cc(F)c(Cl)cc1Cl` (stereo not drawn) was run?
The growth was 149% (inactive).

With `CC(CCC(=O)O)[C@H]1CCC2C3C(=O)C[C@@H]4CC(=O)CC[C@]4(C)C3CC(=O)[C@@]21C` (stereo partly drawn) as the compound, how does the growth read?
Its growth is 103% (inactive).

`COc1ccc(-c2nn(-c3ccc(NC(=O)Nc4ccc(Cl)c(C(F)(F)F)c4)cc3)cc2-c2ccncc2)cc1Cl` was tested. Which growth did it give?
The growth was 1.73% (active).

`O=C1COc2ccccc2C(=O)N1CCCCNc1ccccc1` was tested. Which growth did it give?
The growth was 91.7% (inactive).

Which growth does the source give for `O=C1CCC(c2c(O)cc(O)c3c(=O)c(O)c(-c4ccc(O)c(O)c4)oc23)N1` (stereo not drawn) here?
Its growth is 104% (inactive).

Which growth does the source give for `CCCCCCCCCCCCCCCC(=O)NS(=O)(=O)OC[C@H]1O[C@@H](n2cnc3c(N)ncnc32)[C@H](O)[C@@H]1O` here?
The growth was -65.1% (active).

With `CN(CCNCc1ccccn1)CCNCc1ccccn1` as the compound, how does the growth read?
The growth was -63.6% (active).

`CCN(CC)CCNCC(O)Cc1ccc(OC)cc1` (stereo not drawn) was tested. Which growth did it give?
Its growth is 90.5% (inactive).

With `CN1CCN(Cn2nc(-c3cc(Cl)cc(Cl)c3Cl)n(/N=C/c3ccc(Cl)cc3)c2=S)CC1` as the compound, how does the growth read?
The growth was 104% (inactive).

Which growth does the source give for `Cn1cnc([N+](=O)[O-])c1N1c2ccncc2Sc2ccncc21` here?
Its growth is 82.1% (inactive).

Which growth does the source give for `O=C(O)c1cccc2oc(-c3ccccc3O)nc12` here?
The growth was 63% (inactive).

Which growth does the source give for `Nn1c(CN2CCN(c3cc4c(cc3F)c(=O)c(C(=O)O)cn4C3CC3)CC2)n[nH]c1=S` here?
The growth was 107% (inactive).

For `Cc1ccc2nc(-c3ccc(-n4on4-c4ccc(/C=C/c5ccc(-n6on6-c6ccc(-c7nc8ccc(C)cc8s7)cc6)cc5S(=O)(=O)O)c(S(=O)(=O)O)c4)cc3)sc2c1`, which growth is on record?
Its growth is 108% (inactive).

`CC(C)(C)NCC(O)COc1c(Br)c(Br)c(Br)c2c1OC(C)(C)C2` (stereo not drawn) was tested. Which growth did it give?
Its growth is 42.5% (inactive).

Test system: NCI-H322M lung
Assay: as above
Details: 10 µM unless noted

Which growth does the source give for `CCC1S/C(=N\N=C(/C)c2ccco2)N(c2ccccc2)C1=O` (stereo not drawn) here?
The growth was 66.8% (inactive).

For `C#C[C@H](O)/C=C/CCCCCCC#C[C@H](O)CC[C@@H](O)C#CCCCCCC/C=C/[C@@H](O)C#C`, which growth is on record?
Its growth is 96.3% (inactive).

Which growth does the source give for `O=[N+]([O-])c1cccc2cc(S(=O)(=O)O)ccc12` here?
Its growth is 107% (inactive).

Which growth does the source give for `Nc1ccc(S(=O)(=O)Nc2cc(I)cc(I)c2)cc1` here?
The growth was 94.8% (inactive).

Which growth does the source give for `O=C(Nc1ccc(-n2cc(-c3ccncc3)c(-c3ccc(O)c(Cl)c3)n2)cc1)Nc1cc(C(F)(F)F)cc(C(F)(F)F)c1` here?
Its growth is 51.5% (inactive).

Which growth does the source give for `O[C@@H]1CCO[C@H](c2ccc3ccccc3c2)C1` here?
Its growth is 104% (inactive).

How did the growth turn out when `COc1cc(Cn2cc3c(c2)-c2onc(CO)c2CC3)cc(OC)c1OC` was run?
Its growth is 85.1% (inactive).

Which growth does the source give for `CN(C)CCS(=O)(=O)Nc1cc(-c2ccc3ncnc(Nc4ccc(F)c(Cl)c4)c3c2)cnc1Cl` here?
Its growth is -21.5% (active).

How did the growth turn out when `CCN(CC)c1ccc(C2CC(c3cc(OC)c(OC)c(OC)c3)=NN2)cc1` (stereo not drawn) was run?
The growth was 41.5% (inactive).

Which growth does the source give for `CCn1cc(C(=O)O)c(=O)c2cc(F)c(N3CCN(CC(=O)Nc4ccc(C(C)=O)cc4)CC3)cc21` here?
Its growth is 101% (inactive).

How did the growth turn out when `CCOc1ccc(-n2c(-c3cc(OC)c(OC)c(OC)c3)nnc2-c2ccc(OC)cc2N)cc1` was run?
Its growth is 81.3% (inactive).

`COc1ccc(/C(=C/c2cc(OC)c(OC)c(OC)c2)[N+](=O)[O-])cc1` was tested. Which growth did it give?
The growth was 86.7% (inactive).

Which growth does the source give for `O=C(Nc1cccc([N+](=O)[O-])c1)Nc1cccc([N+](=O)[O-])c1` here?
Its growth is 68% (inactive).

How did the growth turn out when `COc1ccc(-c2nn(-c3ccc(NC(=O)Nc4cc(C(F)(F)F)cc(C(F)(F)F)c4)cc3)cc2-c2ccncc2)cc1Cl` was run?
The growth was 30.9% (inactive).

How did the growth turn out when `O=c1c2ccccc2sc2c(NCCCNCCO)nc3ccccc3c12` was run?
Its growth is 65.8% (inactive).

For `O=C(NNC(=O)c1ccc([N+](=O)[O-])cc1)c1ccc([N+](=O)[O-])cc1`, which growth is on record?
Its growth is 120% (inactive).

For `CCN(CC)C(=O)C1CCN(C(=O)c2ccccc2)CC1`, which growth is on record?
Its growth is 99.4% (inactive).

For `O=S(=O)(O)c1ccc(F)cc1`, which growth is on record?
The growth was 97.3% (inactive).

With `Cc1cc(SCc2ccc(Cl)cc2Cl)nc(SCc2ccc(Cl)cc2Cl)n1` as the compound, how does the growth read?
The growth was 96.5% (inactive).

For `CCOC(=O)c1noc2c1CCc1cn(Cc3cc(OC)cc(OC)c3)cc1-2`, which growth is on record?
The growth was 102% (inactive).

How did the growth turn out when `CC(C)(C)C(=O)Nc1nc2c(s1)CCc1ccn(S(=O)(=O)c3ccccc3)c1-2` was run?
The growth was 83.3% (inactive).

For `CCCCCCCCCCCCCCCCNc1ccccc1`, which growth is on record?
The growth was 83.8% (inactive).

`Cc1nc(N)nc(SCc2ccccc2)c1Br` was tested. Which growth did it give?
Its growth is 70.3% (inactive).

With `O=S(c1ccccc1)c1ccc2nnnn2n1` (stereo not drawn) as the compound, how does the growth read?
The growth was 98.7% (inactive).

For `O=C1COc2ccccc2C(=O)N1CCCCN1CCCCC1`, which growth is on record?
The growth was 104% (inactive).

For `O=C(COc1ccc(Cl)cc1Cl)N1N=C(c2ccc(Cl)cc2Cl)CC1(O)c1cc(F)c(Cl)cc1Cl` (stereo not drawn), which growth is on record?
Its growth is 110% (inactive).

How did the growth turn out when `CC(CCC(=O)O)[C@H]1CCC2C3C(=O)C[C@@H]4CC(=O)CC[C@]4(C)C3CC(=O)[C@@]21C` (stereo partly drawn) was run?
The growth was 111% (inactive).

For `COc1ccc(-c2nn(-c3ccc(NC(=O)Nc4ccc(Cl)c(C(F)(F)F)c4)cc3)cc2-c2ccncc2)cc1Cl`, which growth is on record?
Its growth is 32.7% (inactive).

Which growth does the source give for `O=C1COc2ccccc2C(=O)N1CCCCNc1ccccc1` here?
The growth was 99.5% (inactive).

How did the growth turn out when `O=C1CCC(c2c(O)cc(O)c3c(=O)c(O)c(-c4ccc(O)c(O)c4)oc23)N1` (stereo not drawn) was run?
The growth was 92.8% (inactive).

For `CCCCCCCCCCCCCCCC(=O)NS(=O)(=O)OC[C@H]1O[C@@H](n2cnc3c(N)ncnc32)[C@H](O)[C@@H]1O`, which growth is on record?
The growth was -46.2% (active).

How did the growth turn out when `CN(CCNCc1ccccn1)CCNCc1ccccn1` was run?
The growth was 9.06% (active).

`CCN(CC)CCNCC(O)Cc1ccc(OC)cc1` (stereo not drawn) was tested. Which growth did it give?
Its growth is 91.4% (inactive).

Which growth does the source give for `CN1CCN(Cn2nc(-c3cc(Cl)cc(Cl)c3Cl)n(/N=C/c3ccc(Cl)cc3)c2=S)CC1` here?
Its growth is 67.6% (inactive).

How did the growth turn out when `Cn1cnc([N+](=O)[O-])c1N1c2ccncc2Sc2ccncc21` was run?
Its growth is 110% (inactive).

With `O=C(O)c1cccc2oc(-c3ccccc3O)nc12` as the compound, how does the growth read?
Its growth is 58.7% (inactive).

`Nn1c(CN2CCN(c3cc4c(cc3F)c(=O)c(C(=O)O)cn4C3CC3)CC2)n[nH]c1=S` was tested. Which growth did it give?
The growth was 93.3% (inactive).

`Cc1ccc2nc(-c3ccc(-n4on4-c4ccc(/C=C/c5ccc(-n6on6-c6ccc(-c7nc8ccc(C)cc8s7)cc6)cc5S(=O)(=O)O)c(S(=O)(=O)O)c4)cc3)sc2c1` was tested. Which growth did it give?
The growth was 112% (inactive).

For `CC(C)(C)NCC(O)COc1c(Br)c(Br)c(Br)c2c1OC(C)(C)C2` (stereo not drawn), which growth is on record?
Its growth is -19.3% (active).
